The nature of assay [1]: NCI Yeast Anticancer Drug Screen. Data for the rad50 strain (AID 155).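 Note: 0% = growth of vehicle-only cultures of the same strain.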 The settings on record: S. cerevisiae rad50 strain growth inhibition; at 50.0 µM; hits give high values. In short, it runs like this: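 DNA repair mutant yeast, compound exposure, growth read-out; inhibition is taken relative to vehicle.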
A short description of assay [2]: NCI Yeast Anticancer Drug Screen. Data for the mec2-1 strain (AID 157). The settings on record: S. cerevisiae mec2-1 strain, at 50.0 µM, hits give high values. In short, it runs like this:
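Readout is yeast growth inhibition, normalised to vehicle-treated controls, in the mec2-1 strain exposed to compound.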

Assay [3] is described as follows: NCI Yeast Anticancer Drug Screen. Data for the sgs1 mgt1 strain (AID 161).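 Note: 0% = growth of cultures given vehicle only.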 Conditions: S. cerevisiae sgs1 mgt1 strain, at 50.0 µM, hits give high values. In short, it runs like this: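 Percent growth inhibition was derived by comparing compound-exposed mutant yeast with vehicle-exposed cultures. The strain carries alterations in DNA damage repair.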
Assay [4] in a line: NCI Yeast Anticancer Drug Screen. Data for the cln2 rad14 strain (AID 165).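 Note: 0% = growth equal to vehicle treated cultures.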 Conditions: S. cerevisiae cln2 rad14 strain, at 50.0 µM, hits give high values. In short, it runs like this:
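Relative to vehicle controls, growth inhibition of compound-treated cln2 rad14 yeast was recorded.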

Assay [5] in a line: NCI Yeast Anticancer Drug Screen. Data for the bub3 strain (AID 167). The settings on record: S. cerevisiae bub3 mutant strain, at 50.0 µM, hits give high values. In short, it runs like this:
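In this screen, a yeast mutant lacking normal mitotic checkpoint function is challenged with compound. Relative growth versus vehicle gives the inhibition value.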

Assay [6] can be described thus: NCI Yeast Anticancer Drug Screen. Data for the mlh1 rad18 strain (AID 175). The settings on record: S. cerevisiae mlh1 rad18 strain growth inhibition; at 50.0 µM; hits give high values. In short, it runs like this:
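Test agents were incubated with a yeast strain of defined genotype (DNA damage repair defect). Inhibition of growth was derived by comparison with vehicle-exposed cultures.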

This is part of a sample that, as a whole, favours compounds with a hit. Of some 79,000 tested, about 15% had one in any assay. Unmarked numbers belong to inactive results. The source made the active and inactive calls. Cut-off read from the data, not from the text of the source: active = growth inhibition above about 70%; inactive = the rest.

As to `Nc1ccc(Sc2ccc(N)cc2)cc1`, the growth inhibition was 15.5% in assay [1]; 0.35% in assay [2]; -0.6% in assay [3]; -53.1% in assay [4]; -8.25% in assay [5]; 23.1% in assay [6].
Turning to `C1=CC2C=CC(C=C1)[PH+]2c1ccccc1.C1=CC2C=CC(C=C1)[PH+]2c1ccccc1.[C-]#[O+].[C-]#[O+].[C-]#[O+].[Fe]` (stereo not drawn), the growth inhibition in assay [1] is -20.1%; in assay [2] it was 4.4%; in assay [3], -6.6%; in assay [4] it was 26.1%; in assay [5], 10.6%; in assay [6], -4.85%.
`O=C(Nc1ncn[nH]1)C(Cl)(Cl)Cl`: the growth inhibition in assay [1] was -4.1%; in assay [2] it was -15.9%; in assay [3], -7.15%; in assay [4] it was -53%; in assay [5], -2%; in assay [6], -7.25%.
With `COC1OCC(N=[N+]=[N-])C(OC)C1O` (stereo not drawn), the growth inhibition in assay [1] is 18.8%; in assay [2], -12.4%; in assay [3], -3.1%; in assay [4], -19.2%; in assay [5], 5.65%; in assay [6], -1.8%.
For the compound `CCCCCC(N)CC(=O)O` (stereo not drawn), the growth inhibition in assay [1] was 8.95%; in assay [2] it was -21.1%; in assay [3], 4.25%; in assay [4], 8.1%; in assay [5], -2.25%; in assay [6], 9.85%.
On to `OC1C2CCC1C(N1CCOCC1)CC2` (stereo not drawn), for which the growth inhibition in assay [1] is 0.25%; in assay [2] it was 3.85%; in assay [3] it was 8.05%; in assay [4], -7.15%; in assay [5], 18.5%; in assay [6], 5.5%.
In the case of `CN(C)C(=S)Oc1cc(Cl)c(S(=O)(=O)F)cc1Cl`, the growth inhibition in assay [1] is 99.5% (active); in assay [2] it was 98.8% (active); in assay [3], 99.2% (active); in assay [4] it was 95.8% (active); in assay [5], 99.2% (active); in assay [6], 99% (active).
Turning to `C1CCNCC1.COc1ccccc1C(=O)[CH-]C(=O)C(F)(F)F.COc1ccccc1C(=O)[CH-]C(=O)C(F)(F)F.COc1ccccc1C(=O)[CH-]C(=O)C(F)(F)F.COc1ccccc1C(=O)[CH-]C(=O)C(F)(F)F.[Eu+3]`, the growth inhibition is 56.3% in assay [1]; 48.5% in assay [2]; 48.9% in assay [3]; 34.1% in assay [4]; 29.8% in assay [5]; 64.5% in assay [6].
On to `S=C([SH2+])[SH2+].S=C([SH2+])[SH2+].[Pt+2].c1ccc(C[P+](c2ccccc2)(c2ccccc2)c2ccccc2)cc1`, for which the growth inhibition in assay [1] was 44.7%; in assay [2], 3.45%; in assay [3], 36.2%; in assay [4] it was -16.6%; in assay [5], 3.6%; in assay [6], -0.1%.
For `CCCC[N+]1(C)CCCC1c1cccnc1` (stereo not drawn), the growth inhibition in assay [1] was -15.5%; in assay [2], -7.1%; in assay [3] it was 5.3%; in assay [4], -10.2%; in assay [5] it was -10.8%; in assay [6], -7.85%.
Take `Cc1ccc2c(c1)Cc1ccccc1-2`: the growth inhibition was 22.9% in assay [1]; -17.2% in assay [2]; 16.9% in assay [3]; 23.7% in assay [4]; 10.2% in assay [5]; 34.9% in assay [6].
Consider `[C-]#[O+].[C-]#[O+].[C-]#[O+].[C-]#[O+].[Mo].c1ccc([As](CC[As](c2ccccc2)c2ccccc2)c2ccccc2)cc1`, for which the growth inhibition was 3.4% in assay [1]; -0.4% in assay [2]; -5.8% in assay [3]; -5.7% in assay [4]; 1.15% in assay [5]; 6.6% in assay [6].
With `CC(Br)C(N)=O` (stereo not drawn), the growth inhibition in assay [1] was -14.4%; in assay [2] it was -17.8%; in assay [3] it was -14.1%; in assay [4] it was -20.4%; in assay [5], -4.9%; in assay [6], -13.8%.
Regarding `Cc1cccc(NC2=NCCO2)c1Cl`, the growth inhibition was -20.4% in assay [1]; -25.8% in assay [2]; -11% in assay [3]; 24.9% in assay [4]; -9.3% in assay [5]; -27.3% in assay [6].
In the case of `COc1ccc(S(=O)(=O)F)cc1NC(=O)CCc1ccc(N2C(N)=NC(N)=NC2(C)C)cc1Cl`, the growth inhibition was 79.8% (active) in assay [1]; 78.5% (active) in assay [2]; 86.8% (active) in assay [3]; 16.2% in assay [4]; 4.7% in assay [5]; 65.2% in assay [6].
Turning to `Oc1ccc(O)c(Br)c1`, the growth inhibition in assay [1] is 18.8%; in assay [2] it was 5.9%; in assay [3] it was 28.1%; in assay [4], -21.3%; in assay [5], -4.85%; in assay [6] it was 29.4%.
On to `CCOC(=O)NP(=O)(Nc1ccc(C)cc1)Nc1ccc(C)cc1`, for which the growth inhibition is 6.2% in assay [1]; -12% in assay [2]; -0.3% in assay [3]; 6.75% in assay [4]; -9.55% in assay [5]; -1.45% in assay [6].
Take `NP(=O)(Oc1cccc2c(OP(N)(=O)N(CCCl)CCCl)cccc12)N(CCCl)CCCl` (stereo not drawn): the growth inhibition in assay [1] is 6.95%; in assay [2] it was -3.65%; in assay [3] it was 8.1%; in assay [4], -29.7%; in assay [5] it was -3.25%; in assay [6] it was 16.9%.

These data come from PubChem BioAssay (NCI).
